Assays:
Assay in all cases: log2 ratio of Biotin-Ahx-Ub-VS probe labelling (fragment/DMSO); higher = less target engagement (more negative = stronger competition), active = hit call of the paper (q ≤ 0.05, log2 ratio ≤ -1)
Details in all cases: compound concentration: 200 uM; treatment time: 3 h
ALG13 = biological target: T1, ALG13 (UniProt Q9NP73)
T1 sequence (whole entry): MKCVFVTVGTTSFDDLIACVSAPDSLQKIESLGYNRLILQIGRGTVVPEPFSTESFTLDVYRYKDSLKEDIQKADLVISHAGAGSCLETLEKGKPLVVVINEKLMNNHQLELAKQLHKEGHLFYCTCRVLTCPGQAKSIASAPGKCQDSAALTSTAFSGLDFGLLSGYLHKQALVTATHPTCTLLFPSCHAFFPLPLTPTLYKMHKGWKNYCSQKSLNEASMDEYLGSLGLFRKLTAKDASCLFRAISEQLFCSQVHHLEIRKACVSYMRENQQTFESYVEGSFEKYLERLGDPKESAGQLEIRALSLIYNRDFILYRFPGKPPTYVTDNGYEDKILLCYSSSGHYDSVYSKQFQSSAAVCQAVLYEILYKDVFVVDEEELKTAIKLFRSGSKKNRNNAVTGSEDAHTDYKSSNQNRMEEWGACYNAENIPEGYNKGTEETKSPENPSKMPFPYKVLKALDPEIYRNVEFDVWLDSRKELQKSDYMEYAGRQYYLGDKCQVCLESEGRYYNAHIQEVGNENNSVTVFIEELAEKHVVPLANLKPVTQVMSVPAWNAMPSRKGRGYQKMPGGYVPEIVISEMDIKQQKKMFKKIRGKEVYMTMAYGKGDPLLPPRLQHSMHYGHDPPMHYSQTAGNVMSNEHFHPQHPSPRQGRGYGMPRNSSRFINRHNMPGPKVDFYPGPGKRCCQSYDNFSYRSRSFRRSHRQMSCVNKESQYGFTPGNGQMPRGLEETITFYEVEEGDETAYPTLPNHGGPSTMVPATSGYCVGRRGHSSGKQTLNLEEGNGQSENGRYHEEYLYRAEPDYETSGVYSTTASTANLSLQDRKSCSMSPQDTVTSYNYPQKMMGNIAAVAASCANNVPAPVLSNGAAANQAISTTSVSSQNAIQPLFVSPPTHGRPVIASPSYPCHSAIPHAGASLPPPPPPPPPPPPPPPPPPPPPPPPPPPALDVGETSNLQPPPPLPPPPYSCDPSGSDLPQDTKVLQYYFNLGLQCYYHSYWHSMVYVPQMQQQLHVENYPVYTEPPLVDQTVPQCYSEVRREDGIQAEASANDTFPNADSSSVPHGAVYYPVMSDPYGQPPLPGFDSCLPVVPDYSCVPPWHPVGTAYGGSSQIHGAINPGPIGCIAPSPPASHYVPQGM
Method in brief: (§1)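 Using Biotin-Ahx-Ub-VS at 0.5 µM final for 1 h, DUBs were labelled in HEK293T lysate (495 µg per sample) that had first been treated in triplicate with fragment at 200 µM or vehicle for 3 h. NeutrAvidin enrichment, LysC and trypsin digestion and diaPASEF LC-MS/MS followed. Spectronaut label-free quantities were global-median-normalised. Values are average log2 fragment/vehicle ratios by unpaired t-test, using proteins with ≥2 unique peptides.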

ATXN3 = ATXN3 (UniProt P54252)
Method in brief: as §1

BAP1 = biological target: T2, BAP1 (UniProt Q92560)
T2 sequence (whole entry): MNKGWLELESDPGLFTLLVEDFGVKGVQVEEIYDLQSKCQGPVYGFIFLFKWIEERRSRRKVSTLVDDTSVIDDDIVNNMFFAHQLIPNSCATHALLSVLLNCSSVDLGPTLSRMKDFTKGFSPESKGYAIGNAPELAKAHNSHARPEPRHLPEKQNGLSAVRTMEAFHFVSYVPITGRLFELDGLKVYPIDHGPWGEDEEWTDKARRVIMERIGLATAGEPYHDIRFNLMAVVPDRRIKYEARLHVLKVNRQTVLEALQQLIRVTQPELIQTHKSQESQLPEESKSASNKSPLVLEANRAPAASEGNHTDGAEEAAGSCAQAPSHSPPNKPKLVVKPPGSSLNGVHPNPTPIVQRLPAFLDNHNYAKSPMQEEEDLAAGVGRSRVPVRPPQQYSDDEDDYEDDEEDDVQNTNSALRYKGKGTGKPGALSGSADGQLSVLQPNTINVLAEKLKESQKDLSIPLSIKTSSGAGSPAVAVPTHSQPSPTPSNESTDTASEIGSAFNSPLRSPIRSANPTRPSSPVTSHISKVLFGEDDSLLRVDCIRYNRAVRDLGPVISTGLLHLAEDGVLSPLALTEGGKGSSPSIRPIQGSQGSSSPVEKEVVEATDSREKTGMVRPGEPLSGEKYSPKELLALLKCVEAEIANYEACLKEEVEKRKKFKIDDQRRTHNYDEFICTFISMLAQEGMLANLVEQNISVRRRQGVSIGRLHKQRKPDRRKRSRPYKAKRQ
Method in brief: as §1

EIF3F = EIF3F (UniProt O00303)
Method in brief: as §1

EIF3H = EIF3H (UniProt O15372)
Method in brief: as §1

FAM105A = biological target: T3, FAM105A (UniProt Q9NUU6)
T3 sequence (whole entry): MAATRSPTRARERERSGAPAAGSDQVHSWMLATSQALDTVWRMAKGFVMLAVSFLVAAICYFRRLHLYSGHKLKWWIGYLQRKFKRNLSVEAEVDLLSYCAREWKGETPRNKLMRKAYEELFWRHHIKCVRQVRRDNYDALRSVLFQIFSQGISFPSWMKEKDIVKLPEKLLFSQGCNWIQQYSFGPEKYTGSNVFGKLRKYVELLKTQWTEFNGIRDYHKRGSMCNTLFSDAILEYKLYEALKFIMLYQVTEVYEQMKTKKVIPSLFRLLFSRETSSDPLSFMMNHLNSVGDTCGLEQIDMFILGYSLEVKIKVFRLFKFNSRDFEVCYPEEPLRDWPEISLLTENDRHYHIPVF
Method in brief: as §1

OTUB1 = OTUB1 (UniProt Q96FW1)
Method in brief: as §1

OTUD4 = biological target: T4, OTUD4 (UniProt Q01804)
T4 sequence (whole entry): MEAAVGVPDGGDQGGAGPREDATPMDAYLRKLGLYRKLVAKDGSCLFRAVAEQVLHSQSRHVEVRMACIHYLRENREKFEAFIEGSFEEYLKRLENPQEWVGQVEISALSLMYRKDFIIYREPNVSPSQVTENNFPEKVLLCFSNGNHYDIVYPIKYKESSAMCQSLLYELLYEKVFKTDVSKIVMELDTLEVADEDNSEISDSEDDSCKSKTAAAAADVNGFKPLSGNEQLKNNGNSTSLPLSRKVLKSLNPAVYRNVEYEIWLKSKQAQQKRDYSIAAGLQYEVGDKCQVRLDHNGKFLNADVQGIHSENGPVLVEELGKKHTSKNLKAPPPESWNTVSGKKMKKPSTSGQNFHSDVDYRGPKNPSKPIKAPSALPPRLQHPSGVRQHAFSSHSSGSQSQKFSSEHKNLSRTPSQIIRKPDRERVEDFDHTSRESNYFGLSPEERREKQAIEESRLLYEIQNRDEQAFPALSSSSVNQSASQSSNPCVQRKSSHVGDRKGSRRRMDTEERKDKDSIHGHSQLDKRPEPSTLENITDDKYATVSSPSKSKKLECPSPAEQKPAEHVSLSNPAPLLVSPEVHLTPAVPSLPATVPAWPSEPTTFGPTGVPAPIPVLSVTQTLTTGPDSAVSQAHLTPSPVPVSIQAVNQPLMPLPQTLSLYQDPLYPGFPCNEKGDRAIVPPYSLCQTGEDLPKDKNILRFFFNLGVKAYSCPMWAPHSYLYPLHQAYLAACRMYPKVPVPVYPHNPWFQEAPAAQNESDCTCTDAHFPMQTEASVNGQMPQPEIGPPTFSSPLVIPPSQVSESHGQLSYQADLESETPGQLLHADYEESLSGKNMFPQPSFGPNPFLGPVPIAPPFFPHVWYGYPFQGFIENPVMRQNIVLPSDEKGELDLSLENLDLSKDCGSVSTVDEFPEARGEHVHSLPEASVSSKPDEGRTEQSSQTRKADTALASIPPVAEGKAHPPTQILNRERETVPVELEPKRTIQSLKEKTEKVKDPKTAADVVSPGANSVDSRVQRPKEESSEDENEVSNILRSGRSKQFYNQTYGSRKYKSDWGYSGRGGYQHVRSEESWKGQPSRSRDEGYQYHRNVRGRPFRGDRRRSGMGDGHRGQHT
Method in brief: as §1

OTUD5 = biological target: T5, OTUD5 (UniProt Q96G74)
T5 sequence (whole entry): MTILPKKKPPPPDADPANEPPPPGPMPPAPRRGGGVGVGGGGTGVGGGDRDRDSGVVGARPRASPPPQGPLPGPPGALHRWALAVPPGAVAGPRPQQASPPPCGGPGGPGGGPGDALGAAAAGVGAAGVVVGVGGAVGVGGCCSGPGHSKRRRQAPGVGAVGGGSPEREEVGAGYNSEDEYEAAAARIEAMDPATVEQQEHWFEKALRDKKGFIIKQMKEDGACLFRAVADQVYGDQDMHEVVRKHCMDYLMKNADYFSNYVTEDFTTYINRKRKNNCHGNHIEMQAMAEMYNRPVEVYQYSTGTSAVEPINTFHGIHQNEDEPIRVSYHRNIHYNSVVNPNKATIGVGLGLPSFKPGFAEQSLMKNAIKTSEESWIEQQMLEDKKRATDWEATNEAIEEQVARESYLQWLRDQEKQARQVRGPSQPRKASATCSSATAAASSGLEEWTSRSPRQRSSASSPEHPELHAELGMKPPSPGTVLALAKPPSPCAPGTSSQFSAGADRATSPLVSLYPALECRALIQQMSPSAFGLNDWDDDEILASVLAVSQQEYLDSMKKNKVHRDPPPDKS
Method in brief: as §1

Measured: log2 ratio of Biotin-Ahx-Ub-VS probe labelling

ATXN3, sequence (P54252 whole entry): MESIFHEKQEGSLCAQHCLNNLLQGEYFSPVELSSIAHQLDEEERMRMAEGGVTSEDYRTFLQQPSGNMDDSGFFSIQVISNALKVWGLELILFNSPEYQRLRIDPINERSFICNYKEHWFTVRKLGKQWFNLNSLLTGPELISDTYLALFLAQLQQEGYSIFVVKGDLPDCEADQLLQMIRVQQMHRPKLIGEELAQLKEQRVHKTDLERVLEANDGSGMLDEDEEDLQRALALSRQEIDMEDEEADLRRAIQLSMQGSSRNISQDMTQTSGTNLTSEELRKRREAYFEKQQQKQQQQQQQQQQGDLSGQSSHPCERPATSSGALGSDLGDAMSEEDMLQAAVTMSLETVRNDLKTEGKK
EIF3F, sequence (O00303 whole entry): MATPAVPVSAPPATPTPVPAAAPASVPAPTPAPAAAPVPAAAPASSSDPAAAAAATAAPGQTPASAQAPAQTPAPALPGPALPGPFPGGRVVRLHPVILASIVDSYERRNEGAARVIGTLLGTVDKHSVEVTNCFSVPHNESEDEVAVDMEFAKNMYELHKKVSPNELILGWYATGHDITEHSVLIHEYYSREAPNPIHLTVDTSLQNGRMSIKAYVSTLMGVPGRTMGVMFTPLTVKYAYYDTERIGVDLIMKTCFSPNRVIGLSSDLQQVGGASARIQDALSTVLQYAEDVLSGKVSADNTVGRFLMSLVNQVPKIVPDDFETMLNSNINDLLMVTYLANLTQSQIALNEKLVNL
EIF3H, sequence (O15372 whole entry): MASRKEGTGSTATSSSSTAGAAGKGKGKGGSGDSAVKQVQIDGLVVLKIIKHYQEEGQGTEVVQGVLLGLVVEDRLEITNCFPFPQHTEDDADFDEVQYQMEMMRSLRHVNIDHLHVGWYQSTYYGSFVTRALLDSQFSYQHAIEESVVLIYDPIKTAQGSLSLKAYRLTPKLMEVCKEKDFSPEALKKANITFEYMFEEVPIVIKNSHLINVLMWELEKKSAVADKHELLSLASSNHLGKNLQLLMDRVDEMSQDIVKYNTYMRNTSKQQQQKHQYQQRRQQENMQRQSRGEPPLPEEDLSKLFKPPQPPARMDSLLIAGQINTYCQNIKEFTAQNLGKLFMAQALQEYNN
OTUB1, sequence (Q96FW1 whole entry): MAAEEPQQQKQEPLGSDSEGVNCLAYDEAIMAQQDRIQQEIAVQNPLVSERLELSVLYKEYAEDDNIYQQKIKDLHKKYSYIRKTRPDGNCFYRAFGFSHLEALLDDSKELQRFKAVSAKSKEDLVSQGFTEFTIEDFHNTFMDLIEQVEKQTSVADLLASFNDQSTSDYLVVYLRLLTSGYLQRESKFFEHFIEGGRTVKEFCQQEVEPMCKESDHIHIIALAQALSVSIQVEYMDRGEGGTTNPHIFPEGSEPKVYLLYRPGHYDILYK

Cc1nc(CN2CCCN(C(=O)CCl)CC2)no1.Cl
inactive: ALG13 -0.458 | ATXN3 0.224 | BAP1 0.234 | EIF3F -0.233 | EIF3H 0.122 | FAM105A -0.14 | OTUB1 0.0104 | OTUD4 0.243 | OTUD5 -0.0201

— the supplement of paper PMC11732987, “Enantioselective OTUD7B fragment discovery through chemoproteomics screening and high-throughput optimisation” (Communications Chemistry, 2025)
